LMP1 NFkB inh – EBV LMP1-driven NF-kappaB luciferase reporter inhibitors, primary screen, cell-based, luminescence, single point; 0.69% of 350,000 active; LMP1-induced NF-kappaB luciferase reporter cells; inhibition, % at 12.5 µM; in the data active = inhibition above about 41%;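 also: 0% = neutral control wells and 100% = reference inhibitor control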
LGR2 antag – inhibitors of bursicon-induced LGR2 CRE-luciferase signal, primary screen, cell-based, HEK293, CRE-luciferase reporter, bursicon stimulation; bursicon-stimulated, 4 h; AID 720647, 2013; 0.35% of 380,000 active; Drosophila bursicon receptor LGR2 (rickets); inhibition, % at 9.99 µM;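 active = drop in luminescence signal, shown as inhibition above about 50% in the replicate tests, limit read from the data, passing the limit was not always enough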;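 also: agonist challenge used bursicon conditioned medium at about half maximal strength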
Shn3 inh set2 – reduction of Shn3 3'UTR firefly luciferase signal, primary screen, Schnurri-3 inhibitor project, cell-based, Clone20 osteoblasts, set 2 | AID 588674, 2011 | 0.52% of 360,000 active | Clone20 osteoblast Shn3 3'UTR firefly luciferase, 24 h | inhibition, % at 12.5 µM;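 active = mean inhibition of at least 75% with every replicate also reaching 75%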;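 also: 0% = median of neutral control wells and 100% = pilot-screen positive control compound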
TRPM1 prom inh – inhibitors of MITF-dependent TRPM1 promoter reporter, primary screen, cell-based, SK-MEL-5, single point, luciferase. SK-MEL-5 TRPM1 promoter luciferase, 24 h. 0.83% of 330,000 active. AID 488899, 2010. inhibition, % at 12.5 µM;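 active = mean inhibition across replicates of 60% or more, whatever share of single replicates reaches that level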
EWS-Fli block – EWS/Fli-driven NR0B1 reporter inhibitors, primary screen, A673 cells, NR0B1 luciferase, luminescence, MLPCN library; viability-normalised; inhibition, % at 12.6 µM; 0.67% of 350,000 active; AID 651661, 2012;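 active = mean inhibition of at least 50% after viability correction, with every replicate also passing that limit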;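 also: firefly luciferase signal divided by Alamar Blue viability fluorescence both relative to DMSO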
PAX8 inh HTS – inhibitors of PAX8-driven TPO luciferase reporter, primary screen, RMG-I cells, single concentration. SteadyGlo, 24 h. inhibition, % at 12.6 µM. 1.2% of 360,000 active. AID 652154, 2013;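 active = mean replicate inhibition at least 60% with every replicate also reaching 60%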;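 also: luciferase light reporting Pax8 driven TPO promoter activity; plate controls were median of neutral control wells for no effect and mitoxantrone controls for full effect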
Active calls of the source: *; u = inconclusive; x = no result given. Only some compounds are listed: those with a hit (about 2.2% of all), similar ones and a draw of the others.

SMILES	LMP1 NFkB inh	LGR2 antag	Shn3 inh set2	TRPM1 prom inh	EWS-Fli block	PAX8 inh HTS
CC(C)NC(=O)N(C)C[C@@H]1OCCCC[C@@H](C)Oc2ccc(NC(=O)Nc3ccc(C(F)(F)F)cc3)cc2C(=O)N([C@@H](C)CO)C[C@H]1C	x	4	x	x	-5	49
CC(C)NC(=O)Nc1ccc2c(c1)C(=O)N([C@@H](C)CO)C[C@@H](C)[C@H](CN(C)Cc1ccc(Oc3ccccc3)cc1)O2	x	-12	x	x	15	6
O=C(NC1CCCCC1)C12CC3CC(C1)CC(n1cncn1)(C3)C2	78*	0	12	-3	x	x
COc1ccc(CC(=O)Nc2cccc(-c3nnc(-c4ccc(C)cc4)o3)c2)cc1OC	19	94*	65	62*	-18	x
CC(C)C#Cc1ccc2c(c1)O[C@H](CN(C)Cc1ccccc1)[C@H](C)CN([C@H](C)CO)S2(=O)=O	x	0	x	x	18	x
CCOc1cc(/C=N/NC(N)=O)cc(Br)c1OCC(=O)Nc1ccccc1C	6	x	15	-7	x	4
Oc1cc(-c2cccnc2)cc2cccnc12	-4	-16	89*	51	5	23
Cc1ccc2[nH]c3c(c2c1)CCCC3C(N)=O (configuration not stated)	-4	x	-16	-2	7	24
O=C(C[C@@H]1CC[C@@H]2[C@H](COC[C@H](O)CN2Cc2ccc(Oc3ccccc3)cc2)O1)N1CCCCC1	x	25	x	x	14	7
O=[N+]([O-])c1ccc(N=Nc2c(Cl)cc(O)cc2Cl)cc1	35	22	72	18	-15	98*
Cc1ccc(S(=O)(=O)Nc2ccc3c(c2)C(=O)N([C@@H](C)CO)C[C@@H](C)[C@H](CN(C)S(=O)(=O)c2ccc(F)cc2)O3)cc1	x	3	x	x	0	x
C[C@@H]1CCCCO[C@@H](CN(C)C(=O)c2ccccc2)[C@H](C)CN([C@H](C)CO)C(=O)c2cc(NC(=O)Nc3ccc(C(F)(F)F)cc3)ccc2O1	x	4	x	x	6	102*
C[C@H](CO)N1C[C@H](C)[C@H](CN(C)S(=O)(=O)c2ccc(Cl)cc2)Oc2ccc(NC(=O)Nc3ccc(F)cc3)cc2CC1=O	x	9	x	x	31	74*
COc1ccc(-c2[nH]nc3nc(N4CCN(C(=O)c5ccoc5)CC4)cc(C(F)(F)F)c23)cc1	1	-7	49	x	55*	34
COc1ccc(C#Cc2ccc3c(c2)[C@]2(C(=O)N3)[C@H](c3ccc(OCCO)cc3)N3[C@H](c4ccccc4)[C@H](c4ccccc4)OC(=O)[C@H]3[C@@H]2C(N)=O)cc1	x	x	x	x	13	73*
CCOc1ccc(/C=C2\CCC(C3CCCC3)C2=O)cc1OC (configuration not stated)	-15	-16	16	-40	-65	-47
c1ccc2nc(-c3ccc(N4CCOCC4)cc3)ccc2c1	66*	x	55	54	x	x
O=C(NCCN1CCOCC1)[C@]1(Cc2ccccc2)N=C(c2ccc(OCCCO)cc2)O[C@@H]1c1ccccc1	x	x	x	x	4	6
C[C@@H]1CCCCO[C@H](CN(C)C(=O)Nc2cccc3ccccc23)[C@H](C)CN([C@H](C)CO)C(=O)c2cc(NS(=O)(=O)c3cn(C)cn3)ccc2O1	x	38	x	x	4	-2
CN1CCC(N(C)C(=O)/C=C/c2cn(-c3ccccc3)nc2-c2cccs2)CC1	-43	78*	-15	u	30	22
O=C1CCCC/C1=C/Nc1cccc(C(F)(F)F)c1	-1	-5	-23	2	-22	12
CCCNC(=O)N1CC2(C1)CN(C(=O)COC)[C@H](CO)c1[nH]c3cc(OC)ccc3c12	x	-1	x	x	0	61*
CCCNC(=O)N1C[C@@H](O)COC[C@H]2O[C@H](CC(=O)N[C@@H]3CCN(Cc4ccccc4)C3)CC[C@@H]21	x	-1	x	x	6	-12
C=CCN1C(=O)[C@]2(O[C@H](CCO)[C@@H]([Si](C)(C)c3ccc(OC)cc3)[C@@H]2C)c2ccccc21	x	x	x	x	1	94*
COc1cccc(/C=N/Nc2ncccc2[N+](=O)[O-])c1OC	59*	97*	x	40	66*	35
SMILES	LMP1 NFkB inh	LGR2 antag	Shn3 inh set2	TRPM1 prom inh	EWS-Fli block	PAX8 inh HTS
C#CC(=O)N(c1ccc(OC)c(OC)c1)C(C(=O)NC1CCCC1)c1cccs1 (configuration not stated)	10	101*	87*	96*	45	x
COc1ccc(-c2cc3nc(C)cc(N4CCN(C(=O)c5ccoc5)CC4)n3n2)cc1	3	-9	0	x	-12	0
CCC/C=C/c1ccc(CN2C(C)C(=O)N(Cc3cn(CCC4OCCCO4)nn3)CCS2(=O)=O)cc1 (configuration not stated)	-2	8	-30	x	5	81*
Cc1ccc2c(c1)COc1c3ccc(C(=O)NCC4CC4)cc3nn1-2	-24	-54	-98	-75	-184	-213
COc1cc(OC)c2c(-c3cccc(-c4ccc(OC)c(OC)c4)c3)cc(=O)oc2c1	22	-18	10	u	53*	-9
O=C1C=CC(=O)N1c1ccc2c(c1)C(NC(=O)C(F)(F)F)c1ccccc1-2 (configuration not stated)	-5	9	71	86*	15	28
COC(=O)CSc1nc(-c2ccc(F)cc2)cc(C(F)(F)F)n1	-1	x	-10	-1	x	x
C[C@@H]1CN([C@@H](C)CO)C(=O)c2cc(NS(=O)(=O)c3cn(C)cn3)ccc2O[C@H]1CN(C)S(=O)(=O)c1ccc(Cl)cc1	x	9	x	x	-4	4
CC(C)(C)c1ccc(/C=C(\c2nc3ccccc3[nH]2)S(=O)(=O)c2ccccc2)cc1	3	x	94*	91*	x	x
Cc1c(C#N)c(NC(=O)CCl)n(Cc2ccc(F)cc2)c1C	-45	-3	39	66*	37	16
Oc1c(CN2CCOCC2)cc(COCc2ccccc2)c2cccnc12	76*	31	90*	85*	x	66*
Cc1ccc(-c2nc(C(=O)NCCCN(C)C)cc3c2[nH]c2ccccc23)cc1	-5	-24	-11	76*	-4	19
O=C(CSc1nnc(Nc2ccccc2)s1)NC1CCS(=O)(=O)C1 (configuration not stated)	5	-4	90*	0	-2	-9
CN(C)CCCn1c(=O)n(CCc2ccccc2)c(=O)c2c3c(sc21)CCCCC3	3	x	18	53	3	32
COc1ccc(NC(=O)c2cc([N+](=O)[O-])ccc2O)cc1	75*	96*	66	84*	73*	100*
CCOC(=O)c1cc(C)n(CCc2ccccc2)c1C	-18	x	-18	-43	x	x
